In PubChem BioAssay (EPA / NIEHS) one finds outcome data, which are given here for 18 compounds.

Activity calls are given as the source filed them. Rule for the calls: active = hit-call score of the fitted dose curve at least 0.9, where 1 is the maximum; inactive = score below 0.9.

Read-out in this assay: serum amyloid A (SAA), SAA1 (gene 6288)
The assay can be described thus: BSK_CASM3C_SAA: BioMAP Diversity Plus: CASM3C Assay for serum amyloid A (SAA) Biomarker Activity (AID 2283049).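 Note: SAA protein level quantified by ELISA.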 Particulars: primary human coronary artery smooth muscle cells; actives raise or lower the signal.
For the compound `Clc1nc(Cl)c(Cl)c(Cl)c1Cl`, the outcome was inactive. For the compound `CC[C@H]1OC(=O)[C@H](C)[C@@H](O[C@H]2C[C@@](C)(OC)[C@@H](O)[C@H](C)O2)[C@H](C)[C@@H](O[C@@H]2O[C@H](C)C[C@H](N(C)C)[C@H]2O)[C@](C)(O)C[C@@H](C)C(=O)[C@H](C)[C@@H](O)[C@]1(C)O`, the outcome was inactive. The same measure for `CCOc1cccc(-n2cc(C(=O)N3CCN(c4cc(C(=O)O)c5ccccc5c4)CC3)nc2-c2ccc(C)cc2)c1`: “inactive”; for `CC(C)CCCCCCOC(=O)c1ccc(C(=O)OCCCCCCC(C)C)c(C(=O)OCCCCCCC(C)C)c1`: “inactive”; for `Cc1[nH]cnc1C[C@H]1CCc2c(C)c3ccccc3n2C1=O`: “inactive”. Then `Oc1ccc2c(c1)-c1ccccc1C2`, with “inactive”. The same measure for `CCCN(C1CCN(C(=O)C2CCNCC2)CC1)[C@@H]1CCc2ccc(OC)cc2C1`: “inactive”; for `COC(=O)c1ccccc1O`: “inactive”.

On to `COCCOCCOCCOC`, for which the outcome was inactive. As for `O=c1[nH]c2ccc(S(=O)CCN3CCC(Cc4ccc(F)cc4)CC3)cc2o1` (stereo not drawn), the result was inactive. In the case of `O=C(O)CC(O)C(=O)O` (stereo not drawn), the outcome was inactive. As for `CC(C)CC(C)(O)C#CC(C)(O)CC(C)C` (stereo not drawn), the result was inactive. Then `CC/C(=C\C(=N/O)C(N)=O)C(C)[N+](=O)[O-]` (stereo not drawn), with “inactive”; and `COCCOc1cc2cc(C(=O)NC3CCN(C(C)C)CC3)n(CC(=O)Nc3ccc(Cl)cn3)c2cn1`, with “inactive”; and `COC(=O)CC(=O)OC`, with “inactive”. As to `C1N2CN3CN1CN(C2)C3`, the result was inactive. With `CNCc1ccc(NC(=O)c2c[nH]c3c2C(=O)CCC3)cc1`, the result was inactive. In the case of `CC(=O)OC[C@H]1O[C@@](COC(C)=O)(O[C@H]2O[C@H](COC(C)=O)[C@@H](OC(C)=O)[C@H](OC(C)=O)[C@H]2OC(C)=O)[C@@H](OC(C)=O)[C@@H]1OC(C)=O`, the outcome was inactive.
